Laboratory results as given in PubChem BioAssay (NCATS).
Active and inactive are the calls of the source. The call rests on the fitted dose curve; in most records, active means well fitted activation curve with a large enough effect; inconclusive means small, poorly fitted or top-dose-only effect; inactive means no such curve, though single readings can be large or run the other way.

molecular target: Parathyroid hormone/parathyroid hormone-related peptide receptor (Homo sapiens) (UniProt Q03431); test: qHTS for PTHR1 Agonists: Optimization Screen against the NCGC LOPAC library (AID 1347079); conditions: HEK293 GP2 PTHR1 GloSensor cAMP luminescence, 1 h; series mostly up to 57.1 µM; activation: at the top concentration; further: 0% is about no effect
Method in brief: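 Compounds were tested across a qHTS titration. PTHR1-expressing GP2 cells report cAMP rises via GloSensor luminescence after 1 hr compound exposure at 37C with IBMX present.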

Sequence of Parathyroid hormone/parathyroid hormone-related peptide receptor (Homo sapiens) (Q03431 whole entry, looked up): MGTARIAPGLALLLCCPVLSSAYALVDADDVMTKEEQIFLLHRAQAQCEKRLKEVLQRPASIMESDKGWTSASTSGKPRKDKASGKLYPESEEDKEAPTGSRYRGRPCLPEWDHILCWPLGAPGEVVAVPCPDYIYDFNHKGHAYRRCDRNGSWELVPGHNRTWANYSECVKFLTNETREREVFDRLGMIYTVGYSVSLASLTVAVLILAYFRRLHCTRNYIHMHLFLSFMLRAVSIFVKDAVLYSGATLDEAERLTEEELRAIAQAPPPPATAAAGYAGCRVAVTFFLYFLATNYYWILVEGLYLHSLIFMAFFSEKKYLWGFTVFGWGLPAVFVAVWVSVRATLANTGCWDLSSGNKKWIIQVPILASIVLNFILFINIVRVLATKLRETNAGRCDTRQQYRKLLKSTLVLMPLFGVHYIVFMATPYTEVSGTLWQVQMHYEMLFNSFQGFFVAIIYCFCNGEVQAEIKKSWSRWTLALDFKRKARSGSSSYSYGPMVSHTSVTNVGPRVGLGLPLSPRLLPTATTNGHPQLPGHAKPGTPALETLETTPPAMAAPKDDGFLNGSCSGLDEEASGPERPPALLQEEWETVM

| Compound | activation |
| --- | --- |
| O=C(CCCN1CCC(O)(c2ccc(Cl)cc2)CC1)c1ccc(F)cc1 | -23.1% (inactive) |
| CC(C)(Oc1ccc(C2CC2(Cl)Cl)cc1)C(=O)O (stereo unspecified) | 20.9% (inactive) |
| O=C1N(c2ccccc2)c2ccccc2C1(Cc1ccncc1)Cc1ccncc1 | 1.61% (inactive) |
| Nc1c2c(nc3ccccc13)CCCC2 | -35.9% (inactive) |
| COc1ccc2c(c1)c(CC(=O)O)c(C)n2C(=O)c1ccc(Cl)cc1 | -4.49% (inactive) |
| CN(C)CCOC(c1ccccc1)c1ccccc1 | -13.7% (inactive) |
| O=c1c(-c2ccc(O)cc2)coc2cc(O)cc(O)c12 | 46% (inactive) |
| NCCc1cnc[nH]1 | -35.2% (inactive) |
| Cc1cn([C@H]2C=C[C@@H](CO)O2)c(=O)[nH]c1=O | 7.33% (inactive) |
| Nc1ccn([C@H]2CC[C@@H](CO)O2)c(=O)n1 | -3.58% (inactive) |
| CC1COc2c(N3CCN(C)CC3)c(F)cc3c(=O)c(C(=O)O)cn1c23 (stereo unspecified) | -16.7% (inactive) |
